Common to all, as to assay: NCI-60 one-dose screen, 48 h (100 = growth as untreated, 0 = no growth, -100 = all killed)
Details in all cases: 10 µM unless noted

The subject of experiment [1] is EKVX NSCLC.
Experiment [2] has as its system SN12C renal.
In experiment [3] the test system is UO-31 renal.
The test system of experiment [4] is TK-10 renal.
Experiment [5] relates to ACHN renal.
Experiment [6] relates to CAKI-1 renal.
Experiment [7] relates to A498 renal.
In experiment [8] the test system is CCRF-CEM leukemia.
Experiment [9] deals with MOLT-4 leukemia.
In experiment [10] the test system is SR leukemia.
Experiment [11] deals with RPMI-8226 leukemia.
Experiment [12] concerns OVCAR-8 ovarian.
Experiment [13] has as its system OVCAR-5 ovarian.
Experiment [14] concerns OVCAR-4 ovarian.
For experiment [15], the system named is SK-OV-3 ovarian.
Experiment [16] has as its system IGROV1 ovarian.
In experiment [17] the test system is OVCAR-3 ovarian.
The subject of experiment [18] is HS 578T breast.
The subject of experiment [19] is NCI/ADR-RES ovarian.
In experiment [20] the test system is SK-MEL-2 melanoma.

Structures are written as SMILES. About 83,000 compounds went through this panel and 20% of them were active in at least one assay; those are over-represented in the sample as a whole.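 Each cell line was grown in a 96-well plate and treated with one concentration of compound for 48 hours. Values below 10 were considered active.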 Values without a mark were called inactive. Activity calls are given as the source filed them.

For `CCOc1ccc2nc(-c3cccc(OCC(=O)NC(C)C)c3)nc(Nc3ccc(-c4cn[nH]c4)cc3)c2c1`, the growth in experiment [1] is 9.24% (active); in experiment [2] it was 18.6%; in experiment [3] it was -13.3% (active); in [4], 47.4%; in experiment [5], 7.49% (active); in experiment [6], 27.7%. For the same molecule, the growth in [7] was 46.7%; in experiment [8], 20.4%; in [9], 5.6% (active); in [10] it was 0.178% (active); in [11] it was -18.4% (active); in experiment [12] it was -22.7% (active). Further, the growth is 40.8% in [13]; -60.3% (active) in experiment [14]; 68.4% in experiment [15]; 20.9% in experiment [16]; -3.59% (active) in experiment [17]; -44.5% (active) in experiment [18]. The growth in [19] is 14.3%.
Turning to `C=C(Cl)COC(=O)C(C)(C)O`, the growth was 92.9% in experiment [20]; 107% in experiment [2]; 92.7% in [3]; 89.5% in [4]; 105% in [5]; 94.6% in [6]. Moreover, the growth in experiment [7] was 94.1%; in experiment [8], 92.6%; in experiment [9], 97.1%; in experiment [10], 91.2%; in [11], 99.5%; in experiment [12] it was 98.7%. Moreover, the growth is 102% in [13]; 97.2% in experiment [15]; 109% in experiment [16]; 109% in experiment [17]; 110% in experiment [18]; 95.2% in [19].
Take `Fc1ccc(Nc2nc3nonc3nc2Nc2ccc(F)cc2)cc1`: the growth is -26.2% (active) in experiment [20]; 12% in experiment [2]; -6.75% (active) in experiment [3]; -4.95% (active) in experiment [4]; -15.9% (active) in experiment [5]; -8.48% (active) in experiment [6]. Besides, the growth is 17.1% in [8]; -8.01% (active) in experiment [9]; 7.15% (active) in [10]; 6.64% (active) in experiment [11]; 8.53% (active) in [12]; -16.7% (active) in [13]. The growth in [14] is 5.75% (active); in [15] it was 3.75% (active); in experiment [16], 32.6%; in experiment [17] it was 1.97% (active); in [18] it was -1.86% (active); in experiment [19], 3.98% (active).
Turning to `Nc1c(C(=O)c2ccccc2)nnc2ncnn12`, the growth in experiment [20] was 92%; in experiment [2], 101%; in experiment [3], 101%; in experiment [4], 96%; in experiment [5], 122%; in experiment [6] it was 104%. For the same molecule, the growth in experiment [8] was 98.4%; in [9], 95.8%; in experiment [10], 94.6%; in experiment [11], 101%; in [12] it was 107%; in experiment [13] it was 121%. The growth in experiment [14] is 116%; in [15], 98%; in [16], 106%; in experiment [17] it was 105%; in experiment [18], 106%; in experiment [19] it was 107%.
In the case of `NC(=S)N/N=C/C(=O)O`, the growth in experiment [20] was 85.3%; in experiment [2] it was 90.4%; in [3] it was 38.8%; in experiment [4] it was 111%; in experiment [5] it was 91.2%; in experiment [6] it was 88.5%. The growth is 80.3% in experiment [7]; 24.3% in experiment [8]; 44% in experiment [9]; 48.1% in experiment [11]; 81.9% in [12]; 102% in experiment [13]. For the same molecule, the growth in experiment [14] was 75.3%; in experiment [15], 108%; in experiment [16], -32.7% (active); in experiment [17], 26.1%; in experiment [19] it was 88.7%.
Regarding `COc1ccc(O)c(-c2cc(-c3ccccc3)c(C#N)c(=O)[nH]2)c1`, the growth in [1] is 104%; in experiment [2], 85.1%; in experiment [3] it was 68.2%; in experiment [4], 88.2%; in experiment [5] it was 106%; in experiment [6] it was 95.1%. Also, the growth is 65.9% in experiment [7]; 91.7% in [8]; 102% in [9]; 89% in [10]; 81.2% in experiment [11]; 96.3% in experiment [12]. Moreover, the growth is 124% in experiment [13]; 97.4% in [14]; 92.6% in experiment [15]; 98.8% in experiment [16]; 95.9% in experiment [17]; 89.6% in [18]. For the same molecule, in experiment [19], the growth was 97.3%.
As for `N[C@H]1CCC[C@@H]1NCCCCN1C(=O)c2cccc3cccc(c23)C1=O`, the growth in experiment [1] is 84.6%; in experiment [2], 63.9%; in experiment [3] it was 60.3%; in experiment [4], 65.8%; in [5], 44.9%; in experiment [6] it was 84.4%. The growth in experiment [7] was 40.5%; in [8], 84.5%; in experiment [9], 20.2%; in experiment [10], 20%; in experiment [11], 75.1%; in experiment [12], 39.9%. For the same molecule, the growth in experiment [13] is 74%; in experiment [14], 36%; in [15] it was 95.2%; in experiment [16], 39.3%; in experiment [17] it was 61.3%; in [18] it was 68.2%. The growth in experiment [19] is 79.1%.
In the case of `O=C(Nc1ccc(N2CCCCC2)c(Cl)c1)c1ccc(Br)o1`, the growth in experiment [20] is 91.9%; in experiment [2], 80.6%; in [3], 51.5%; in experiment [4] it was 102%; in experiment [5], 64.3%; in experiment [6] it was 94.8%. The growth in [8] is 74.9%; in experiment [9] it was 75.4%; in [10], 40.8%; in experiment [11], 55.7%; in [12] it was 59%; in [13], 114%. Besides, the growth is 73% in experiment [14]; 107% in experiment [15]; 75.1% in experiment [16]; 43.6% in experiment [17]; 72.8% in [18]; 68% in [19].
